Screens from PubChem BioAssay.
TTR transcr act = TTR transcription activators in neuroblastoma reporter cells, primary screen, cell-based, luminescence, SH-SY5Y, TTR promoter Gaussia luciferase. 100% = recombinant luciferase protein wells. activation, % at 16.7 µM. hit rate 1.3% among 92,000. AID 1117267, 2014;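 active = activation above the mean of all tested compounds plus 3 SD, cut at about 9.5% in these data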;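 also: cells exposed to compounds for one day before reading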
HuH7 TTR inh = TTR promoter reporter inhibitors in hepatoma cells, counter-screen for TTR transcription activator project, cell-based, luminescence, HuH7 hepatoma; HuH7 TTR promoter-Gaussia luciferase reporter; inhibition, % at 16.7 µM; shares compounds with TTR transcr act; AID 1117279, 2014; hit rate 4% among 1,100;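 active = average inhibition above the solvent-only control wells' mean plus 3 SD, cut at about 15% in these data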;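 also: inhibitors lower well luminescence so higher value means more inhibition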
TTR act confirm = TTR transcription activators, retest, confirmation, cell-based, luminescence, SH-SY5Y, triplicate; shares compounds with TTR transcr act; SHSY5Y TTR promoter Gaussia luciferase; 100% = purified Lucia enzyme wells, no cells; AID 1117280, 2014; 1,100 tested, under 10 active; activation, % at 16.7 µM;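 active = mean activation above a set limit taken from the earlier primary screen, cut at about 11% in these data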
Numbers stand for hits; – = inactive. Many of the other results were omitted from the sample, so hits are more common in it than they were.

SMILES	TTR transcr act	others
CN(C)CCNCc1ccccc1OC1CCCC1	21	HuH7 TTR inh=–;TTR act confirm=–
CC(c1ccccc1C(O)(c1ccccc1)c1ccccc1)N(C)C (stereo unspecified)	–
Cc1c(C(=O)N2CCN(S(=O)(=O)c3ccccc3)CC2)oc2ccc(Br)cc12	31	HuH7 TTR inh=–;TTR act confirm=–
CCC[C@H]1[C@@H](OC(=O)NCc2cccs2)CC[C@@]23CCCN2C(=O)CCC[C@@H]13	–
COC(=O)[C@]12C[C@H](CC(=O)N3CCN(C(=O)C4CC4)CC3)C(=O)N(Cc3ccc(Cl)cc3Cl)C1=C[C@H](C1CCCC1)O[C@@H]2C	–
CCOC(=O)CCCNC(=O)OC1CC2CC1[C@H]1CCCCN1[C@H]2C (stereo partly specified)	–
CSc1nc(NCC(C)C)nc(N2CCOCC2)n1	15	HuH7 TTR inh=–;TTR act confirm=–
Cc1ccccc1OCC(=O)OCC(=O)N1CCc2ccccc21	–
COc1ccc(CNC(=O)O[C@H]2CC[C@@]34CCCN3C(=O)CCC[C@H]4C2)cc1OC	–
Cc1cc(C)c(C#N)c(SCc2ccc([N+](=O)[O-])cc2)n1	–
COc1ccc2c(C(c3ccccc3O)C3CCCN3S(=O)(=O)c3ccc(C)cc3)cn(C)c2c1 (stereo unspecified)	–
CCCC[C@H](C(=O)N(C)c1ccccc1)[C@@H](O)c1ccc(C(C)=O)cc1	–
O=C(NCCCc1ccccc1)[C@H](Cc1ccccc1)NC1(C(=O)NCCc2c[nH]c3ccccc23)CCOCC1	–
COc1ccc(C2CC(=O)C3=C(C2)NC(C)=C(C#N)C3c2ccc(N(C)C)cc2)cc1 (stereo unspecified)	–
CCOC(=O)C(=O)Nc1ccccc1C(=O)NC(C)C	–
CC(=NCCc1ccccc1)C1=C(O)COC1=O	13	HuH7 TTR inh=–;TTR act confirm=–
O=C(CN1C(=O)CSc2ccc(S(=O)(=O)N3CCCCC3)cc21)NCc1cccnc1	11	HuH7 TTR inh=–;TTR act confirm=–
O=C1c2ccccc2C(O)N1c1ccccc1 (stereo unspecified)	–
Cc1cc(NCCO)c2cc(O)ccc2n1	–
Cc1nn(C(C)C)c(C)c1CN1CCCC(C(=O)c2cccc(OC(C)C)c2)C1 (stereo unspecified)	–
C[C@H]1[C@H](NC(=O)c2ccc(Cl)cc2)CC[C@@]23CCCN2C(=O)CCC[C@@H]13	–
CCOC(=O)c1c(-c2ccc(F)cc2)csc1NC(=O)CCN1CCOCC1	–
COc1cc(C(=O)N2CCN(C(=O)C3COc4ccccc4O3)CC2)cc(OC)c1OC (stereo unspecified)	–
C[C@H]1[C@@H](NCC2CCCCC2)CC[C@@]23CCCN2C(=O)CCC[C@@H]13	–
CC(=NCc1ccccc1)C1=C(O)COC1=O	–
SMILES	TTR transcr act	others
COc1ccc(C)cc1NC(=O)C(=O)NNC(=O)COc1ccc(Cl)cc1	–
N#CCCN(CCCN1CCOCC1)CN1C(=O)c2ccccc2C1=O	31	HuH7 TTR inh=–;TTR act confirm=–
O=C(CCc1ccc(O)cc1)c1c(O)cc(O)cc1O	–
CC(C)(C)C(=O)NC1CCCCN(Cc2ccc(Cl)cc2)C1=O (stereo unspecified)	–
CC(C)CCNC(=O)[C@@H](Cc1ccccc1)NC(=O)CC[C@H]1O[C@@H](n2ccc(=O)[nH]c2=O)[C@H](O)[C@@H]1O	–
O=C(Nc1nc2ncccn2c1-c1ccc(F)cc1)c1ccccc1	–
Cc1cccc(OCCCC(=O)Nc2ccc(N(C)C)cc2)c1	–
COc1ccc(S(=O)(=O)N(C)C[C@H]2Oc3cc(Br)ccc3S(=O)(=O)N([C@H](C)CO)C[C@H]2C)cc1	28.1	HuH7 TTR inh=–;TTR act confirm=–
O=C(O)c1ccc(N2CC3CC(C2)c2cccc(=O)n2C3)c(NC(=S)Nc2ccc(Cl)cc2Cl)c1 (stereo unspecified)	10.6	HuH7 TTR inh=–;TTR act confirm=–
CCCN=C(C)C1=C(O)c2ccccc2C1=O	–
COc1cccc(CNC2CCC23CCC(C)CC3)c1 (stereo unspecified)	–
O=C(c1cccs1)n1ccc2ccc(-c3ccc4ccn(Cc5ccccc5)c4c3)cc21	–
O=C(Nc1ccc2ncccc2c1)c1ccccc1	–
S=C(NC1CCCC1)N1CCN(c2ccccn2)CC1	–
Cc1nc(Nc2ccc(Cl)c(Cl)c2)sc1C(=O)Nc1ccccc1	–
COCCCNC(=O)C[C@@H]1C[C@@]2(C(=O)OC)CCCCC=C2N(CCc2ccc(OC)c(OC)c2)C1=O	36	HuH7 TTR inh=–;TTR act confirm=–
CC(C)(CCc1ccccn1)C(=O)CCCc1ccccn1	–
CCc1ccccc1NC(=O)[C@@H]1CCCN1S(=O)(=O)c1cccc2cccnc12	–
CCN(CC)CCNC(=O)Cc1nn(Cc2ccccc2)c(=O)c2ccccc12	–
CCCc1nc2sc3ccccc3c(=O)c2c(=O)n1Cc1ccccc1	–
COc1ccc2[nH]c3c(c2c1)CCN[C@]31C(=O)N(c2ccccc2)c2ccccc21	–
O=C(CSc1ncnc2nc[nH]c12)c1ccc([N+](=O)[O-])cc1	29	HuH7 TTR inh=–;TTR act confirm=–
Cc1ccccc1NC(=O)C1C2CCC(O2)C1C(=O)O (stereo unspecified)	–
COc1cc(CCC(=O)OCC(=O)Nc2c(C)cc(C)cc2C)cc(OC)c1OC	–
C[C@@H]1CN([C@@H](C)CO)C(=O)c2cccc(NS(C)(=O)=O)c2O[C@H]1CN(C)Cc1ccc(Oc2ccccc2)cc1	18.5	HuH7 TTR inh=–;TTR act confirm=–
SMILES	TTR transcr act	others
CC(=O)c1ccc(CC2SC(N)=NC2=O)cc1 (stereo unspecified)	–
COc1ccc(CC(=O)NNC(=O)CCc2ccccc2)cc1	–
CCC1(C)Cc2sc3c(=O)[nH]c(=S)[nH]c3c2CO1 (stereo unspecified)	17.9	HuH7 TTR inh=–;TTR act confirm=–
O=C(/C=C\N1CCOCC1)c1ccc(Br)cc1	12	HuH7 TTR inh=–;TTR act confirm=–
COc1ccccc1C(=O)n1ccc2ccc(-c3ccc4ccn(Cc5ccccc5)c4c3)cc21	–
C=CCNC(=S)Nc1sc2c(c1C(=O)OCC)CC(C)(CC)OC2 (stereo unspecified)	–
O=C(Nc1cccc(F)c1)c1cc(S(=O)(=O)N2CCC(C(=O)O)CC2)ccc1F	–
O=C(Nc1ccc(F)cc1)OC1CC2CC1[C@H]1CCCCN1C2 (stereo partly specified)	–
